Experimental data from PubChem BioAssay AID1060 (Emory University Molecular Libraries Screening Center, 2008).
Potency and affinity values are given separately. Activity calls are given as the source filed them.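 How the source made its calls: active means fitted half-inhibition concentration at or below a set limit, with percent of control there at most 60; inactive means the rest.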

biological target: Estrogen receptor beta (Homo sapiens) (UniProt Q92731); experiment: blockers of SRC-3 recruitment to ERβ – biochemical, ELISA, streptavidin-HRP readout, orthogonal assay, confirmation (AID 1060); settings: ERbeta-SRC-3 coactivator binding ELISA; series mostly up to 50 µM
Sequence (Q92731 whole entry, looked up): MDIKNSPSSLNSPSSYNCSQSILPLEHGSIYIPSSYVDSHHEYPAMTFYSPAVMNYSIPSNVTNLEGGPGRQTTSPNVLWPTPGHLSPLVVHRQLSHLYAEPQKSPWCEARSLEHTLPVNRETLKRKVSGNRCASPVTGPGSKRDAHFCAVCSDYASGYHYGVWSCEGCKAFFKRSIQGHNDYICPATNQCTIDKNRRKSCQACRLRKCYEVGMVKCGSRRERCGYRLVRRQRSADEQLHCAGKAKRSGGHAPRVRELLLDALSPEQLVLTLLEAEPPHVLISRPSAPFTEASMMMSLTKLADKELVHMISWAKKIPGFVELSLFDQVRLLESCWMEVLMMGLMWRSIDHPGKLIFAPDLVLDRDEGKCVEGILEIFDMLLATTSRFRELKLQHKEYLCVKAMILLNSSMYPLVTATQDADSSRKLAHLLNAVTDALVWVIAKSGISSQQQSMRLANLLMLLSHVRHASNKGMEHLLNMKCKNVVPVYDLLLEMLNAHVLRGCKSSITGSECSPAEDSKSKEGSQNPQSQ

outcome, inactive:
CC1CC(C(F)(F)C(F)(F)F)n2nc(C(=O)O)cc2N1 (stereo unspecified)
CCC(=O)Nc1ccc(C(=O)Cn2nc(C(=O)O)c3ccccc3c2=O)cc1
Cc1sc2ncnc(NCc3ccco3)c2c1C
Cc1ccc(C(=O)CSC2=C(C#N)C(c3ccco3)CC(=O)N2)c(C)c1 (stereo unspecified)
COc1ccc2nc(-c3ccco3)c(-c3ccco3)nc2c1
COc1ccc2c(=O)c3c(=O)n(Cc4ccco4)c(-c4ccco4)nc3oc2c1
CCCNCC1COc2ccccc2O1 (stereo unspecified)
Cc1cc(C)cc(OCC(=O)Nc2ccc(N3CCCC3)cc2)c1
CSc1nc2c(c(=O)[nH]1)C(c1cccs1)C1=C(CCCC1=O)N2 (stereo unspecified)
Cc1cc(-c2csc(N)n2)c(C)n1C
CCC(=O)Nc1cccc(NC(C)=O)c1
O=S(=O)(Nc1ncnc2sc3c(c12)CCC3)c1ccc2ccccc2c1
COc1ccc(CCNC(=O)c2ccc3nc(-c4ccco4)c(-c4ccco4)nc3c2)cc1OC
CCc1cc(=O)[nH]c(SCC(=O)Nc2ccc(C(=O)OC)cc2)n1
COc1ccccc1-c1nnc2sc(-c3cnccn3)nn12
NC(=O)c1cccc2c1C(=O)N(C1CCCCC1)C2
